Reference: PubChem BioAssay (Tox21)
Results filed as inconclusive are left out. Activity calls are given as the source filed them. Unless noted, calls come from the whole dose curve; as a rule, active = well fitted curve in the direction sought with a large enough effect in the repeat runs; inconclusive = weak or mixed curves; inactive = no such curve, though single readings can be large; an effect the other way counts as inactive or inconclusive.

Columns and labels:
[1] = qHTS assay to identify small molecule agonists of the sonic hedgehog signaling (Shh) pathway - cell viability counter screen (AID 1259366); note: nearly all actives have a fitted effect of over 50% in size
Procedure, shortened: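 Compounds in DMSO were pin-transferred onto 3T3 Gli1-Luc cells that had settled 4hr; plates then stood 24hr at 37C and 5% CO2. One hour before the end, CellTiter-Fluor was added and fluorescence recorded.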

[2] = qHTS assay to identify small molecule antagonists of the sonic hedgehog signaling (Shh) pathway - cell viability counter screen (AID 1259367); note: nearly all actives have a fitted effect of over 55% in size
Procedure, shortened: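 Fluorescence read-out (CellTiter-Fluor, 1 hr at 37C) taken after 23 hr compound treatment of 3T3 Gli1-Luc cells stimulated with conditioned medium. Cells were seeded at 2,000 per well and pre-incubated 4 hr.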

[3] = qHTS assay to identify small molecule agonists of the sonic hedgehog signaling (Shh) pathway (AID 1259368; calls by dose curve;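 note: NIH/3T3-derived 3T3Gli1-Luc cells carrying a stable Gli1-driven firefly luciferase reporter; series mostly up to about 92 µM; nearly all actives have a fitted effect of over 15% in size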)
Procedure, shortened: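 Stable NIH/3T3 Gli1-Luc reporter clone; 24 hr cpd exposure after a 4 hr settling period; luminescence endpoint.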

[4] = biological target: Estrogen receptor beta (Homo sapiens) (UniProt Q92731); test: qHTS assay to identify small molecule agonists of the estrogen receptor beta (ER-beta) signaling pathway (AID 1259377; active = well fitted activation curve with a large enough effect in the signal ratio in the repeat runs, not every such curve was filed as active; the % refers to the signal ratio)
Sequence of Estrogen receptor beta (Homo sapiens) (Q92731 whole entry, looked up): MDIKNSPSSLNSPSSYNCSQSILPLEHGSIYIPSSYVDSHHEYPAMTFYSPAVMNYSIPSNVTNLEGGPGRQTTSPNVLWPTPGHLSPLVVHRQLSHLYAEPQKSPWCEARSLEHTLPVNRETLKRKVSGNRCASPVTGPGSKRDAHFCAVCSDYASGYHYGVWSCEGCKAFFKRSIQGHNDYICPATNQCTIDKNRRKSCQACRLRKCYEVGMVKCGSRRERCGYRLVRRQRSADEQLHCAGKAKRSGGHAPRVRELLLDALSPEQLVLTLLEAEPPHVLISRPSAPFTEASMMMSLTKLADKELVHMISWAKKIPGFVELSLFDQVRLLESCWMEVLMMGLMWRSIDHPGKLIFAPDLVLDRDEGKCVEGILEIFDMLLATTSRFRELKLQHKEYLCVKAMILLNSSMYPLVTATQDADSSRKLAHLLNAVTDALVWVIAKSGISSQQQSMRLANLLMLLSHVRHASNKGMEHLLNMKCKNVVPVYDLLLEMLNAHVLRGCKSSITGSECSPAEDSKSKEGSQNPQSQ
Procedure, shortened: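 qHTS in ER-beta-UAS-bla HEK293T cells: 6 hr settling, then 16 hr compound at 37C, then LiveBLAzer substrate 2 h at RT before fluorescence reading.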

[5] = biological target: Estrogen receptor beta (Homo sapiens) (UniProt Q92731); test: qHTS assay to identify small molecule antagonists of the estrogen receptor beta (ER-beta) signaling pathway (AID 1259378; active = well fitted inhibition curve with a large enough effect in the signal ratio in the repeat runs, not every such curve was filed as active; the % refers to the signal ratio)
Procedure, shortened: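 ER-beta-UAS-bla HEK293T cells in 2% charcoal-stripped FBS medium treated with compound plus 1nM final 17-beta-estradiol for 16 hr at 37C. Beta-lactamase reporter read by FRET substrate fluorescence after 2 hours at room temperature.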

[6] = qHTS assay to identify small molecule agonists of the androgen receptor (AR) signaling pathway in the presence of an antagonist - cell viability counter screen (AID 1259379);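 note: MDA-kb2 human breast cancer cells carrying an MMTV luciferase reporter; series mostly up to about 92 µM; nearly all actives have a fitted effect of over 25% in size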
Procedure, shortened: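 Counter screen for cell viability run in parallel with the AR agonist-mode luciferase assay. MDA-kb2 cells were co-treated with nilutamide (3.0uM final) and compounds, then incubated 16 hr at 37C, and CellTiter-Fluor fluorescence was measured.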

[7] = qHTS assay to identify small molecule agonists of the estrogen receptor beta (ER-beta) signaling pathway - cell viability counter screen (AID 1259380); note: nearly all actives have a fitted effect of over 30% in size
Procedure, shortened: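 In this qHTS counter screen, HEK293T cells carrying an ER-beta/UAS beta-lactamase reporter, grown in 2% charcoal-stripped FBS, received compound for 16 hr; ATP-based CellTiter-Glo luminescence was then read after 30 min at room temperature.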

[8] = qHTS assay to identify small molecule antagonists of the estrogen receptor beta (ER-beta) signaling pathway - cell viability counter screen (AID 1259382); note: series mostly up to about 92 µM; nearly all actives have a fitted effect of over 55% in size
Procedure, shortened: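 HEK293T ER-beta-UAS-bla, 2% charcoal-stripped FBS; compounds + 1nM E2 16 hr 37C; CellTiter-Glo luminescence, 30 min RT.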

[9] = qHTS assay to identify small molecule antagonists of the sonic hedgehog signaling (Shh) pathway (AID 1259369; calls by dose curve; note: nearly all actives have a fitted effect of over 45% in size)
Procedure, shortened: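 Gli1 transcriptional reporter (firefly Luc) in NIH/3T3 background, conditioned-medium activated. 24hr exposure, luminescence endpoint.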

[10] = biological target: Androgen receptor (Homo sapiens) (UniProt P10275); test: qHTS assay to identify small molecule agonists of the androgen receptor (AR) signaling pathway in the presence of an antagonist (AID 1259381; calls by dose curve; note: nearly all actives have a fitted effect of over 15% in size)
Sequence of Androgen receptor (Homo sapiens) (P10275 whole entry, looked up): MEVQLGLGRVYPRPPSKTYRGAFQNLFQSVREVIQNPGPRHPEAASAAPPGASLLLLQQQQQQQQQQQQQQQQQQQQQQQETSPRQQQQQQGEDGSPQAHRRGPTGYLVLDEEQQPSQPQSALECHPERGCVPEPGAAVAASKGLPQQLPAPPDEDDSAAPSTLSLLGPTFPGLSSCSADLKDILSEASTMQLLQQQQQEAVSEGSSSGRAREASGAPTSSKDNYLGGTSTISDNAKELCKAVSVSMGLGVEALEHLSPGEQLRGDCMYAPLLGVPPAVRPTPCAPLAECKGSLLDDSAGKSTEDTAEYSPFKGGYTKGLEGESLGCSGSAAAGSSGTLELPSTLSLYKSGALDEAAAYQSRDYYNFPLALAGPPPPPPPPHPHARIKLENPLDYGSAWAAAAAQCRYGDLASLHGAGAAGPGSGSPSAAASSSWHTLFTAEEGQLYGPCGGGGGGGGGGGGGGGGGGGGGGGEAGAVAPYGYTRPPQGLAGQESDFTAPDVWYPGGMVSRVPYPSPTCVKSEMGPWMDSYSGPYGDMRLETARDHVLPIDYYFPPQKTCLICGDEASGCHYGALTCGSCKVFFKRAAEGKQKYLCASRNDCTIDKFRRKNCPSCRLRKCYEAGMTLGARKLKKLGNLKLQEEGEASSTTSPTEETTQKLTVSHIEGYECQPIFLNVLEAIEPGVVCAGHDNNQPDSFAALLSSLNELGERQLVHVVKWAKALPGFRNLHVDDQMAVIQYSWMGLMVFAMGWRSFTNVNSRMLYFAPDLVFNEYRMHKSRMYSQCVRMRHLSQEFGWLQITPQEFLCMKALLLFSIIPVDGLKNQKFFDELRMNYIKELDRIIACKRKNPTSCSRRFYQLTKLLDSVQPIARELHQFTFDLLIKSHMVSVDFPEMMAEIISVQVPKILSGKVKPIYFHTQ
Procedure, shortened: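 AR antagonist background: nilutamide 3.0uM final. Cell line: MDA-kb2, MMTV-driven luciferase, responsive to both AR and GR. Exposure 16hr, 37C, no CO2; ONE-Glo luminescence.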

Measured: Potency

N#CC1(N)CCCCC1
not listed: [9] | [10]
inactive: all other assays above

CC12CCCC=C1C(=O)OC2=O (configuration not stated)
not listed: [4] | [5] | [7]
inactive: all other assays above

O=C(O)CCC(=O)Nc1ccc(S(=O)(=O)Nc2nccs2)cc1
inactive: [1] | [2] | [3] | [9] | [6] | [8]

O=C(O)CCCCCCCCCC(=O)O
not listed: [7] | [9]
inactive: all other assays above

Cc1ccc(NC(N)=O)cc1
not listed: [9] | [10]
inactive: all other assays above
